The campaign covered roughly 370,000 compounds. About 4,100 (1.1%) were called active.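 How the source made its calls: active means inhibition above the mean over all tested compounds plus 3 SD (cut at about 3.6% in these data); inactive means the rest.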 The list comes from a sample in which actives are over-represented; it also holds similar structures and randomly drawn compounds.

A short description of the test: relief of DAX-1 repression of SF-1 activity – cell-based, luminescence, SF-1 (NR5A1), full-length DAX-1, primary screen (AID 652010).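 Further: 0% = DAX-1 cells with DMSO and 100% = cells lacking DAX-1 with DMSO.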 To be noted: HEK293T StAR-luciferase reporter, SF-1/DAX-1 repression relief; at 6.8 µM; stronger effect = higher value. For orientation: In a reporter assay the amount or activity of a reporter protein is the signal.
On to `COc1ccc(/C(N)=N/OC(=O)Oc2ccccc2)cc1`, for which the inhibition (usually the drop in the measured response relative to a control, in per cent) is -0.74% (inactive).
With `CCCCCCCCN1C(=O)[C@@H](CC(=O)NCCCC)C[C@@]2(C(=O)OC)C1=C[C@H](C(C)(C)C)O[C@@H]2C`, the inhibition was 1.52% (inactive).
`CCOC(=O)c1oc2c(CN3CCN(CCO)CC3)c(O)c(CC)cc2c(=O)c1-c1nc2ccccc2s1`: the inhibition is 0% (inactive).
Consider `Cc1c(N=Nc2ccc(N(C)C)cc2)c(=O)n(-c2ccccc2)n1C`, for which the inhibition is 4.03% (active).
For `Cc1cccc(C(=O)Nc2c(-c3ccc(F)cc3)nc3ncccn23)c1`, the inhibition was -1.21% (inactive).
Regarding `Cc1cc(OC(=O)NCCc2ccc(F)cc2)ccc1F`, the inhibition was -0.8% (inactive).
On to `COc1ccccc1Cc1c(-c2ccc(F)cc2)nc2ccc(C)cn12`, for which the inhibition is 4.57% (active).
As for `COC(=O)C1=C(C)N(Cc2ccc(C(F)(F)F)cc2)C(=NCc2ccc(C(F)(F)F)cc2)NC1c1cccc(Cl)c1` (stereo unspecified), the inhibition was 0.24% (inactive).
For the compound `Cc1ccc(/C=C2\CCn3c2nc2cc(C(=O)O)ccc2c3=O)c(C)c1`, the inhibition is -0.46% (inactive).
Take `CC(C)c1ccc(/C=C2\NC(=O)NC2=O)cc1`: the inhibition was 0.05% (inactive).
On to `Cc1ccc(C(=O)Nc2ccc(C)c(S(=O)(=O)N(C)C)c2)s1`, for which the inhibition is 4.23% (active).
On to `CN(C)c1ccc(NC(=O)CSc2n[nH]c(-c3ccco3)n2)cc1`, for which the inhibition is -1.06% (inactive).
On to `S=C(Nc1ccc(Cl)cc1Cl)N1CCCC1`, for which the inhibition was 2.27% (inactive).
As for `Cc1ccsc1C(=O)OCC(=O)NCCc1ccccc1`, the inhibition was 3.66% (active).
On to `COC(=O)C1C(=O)c2c([nH]c(C(=O)OCCSC)c2C)CC1C` (stereo unspecified), for which the inhibition is 5.6% (active).
As for `O=C(NC(=S)Nc1ccccc1C(=O)O)c1ccc(-c2ccc(Br)cc2)o1`, the inhibition was -0.57% (inactive).
The result for `CCC(NC(=O)C1C2C=CC3(CN(Cc4ccccc4)C(=O)C13)O2)c1ccccc1` (stereo unspecified) reads -0.13% (inactive); that for `CCNc1nc(-c2cc3ccccc3o2)cs1`, 4.18% (active).
Turning to `NS(=O)(=O)c1ccc2nc(NC(=O)CS(=O)(=O)c3ccc(F)cc3)sc2c1`, the inhibition is 0.31% (inactive).
With `Cc1nn2c(c1-c1ccccc1)N=C(c1ccco1)CC2c1ccccc1` (stereo unspecified), the inhibition is -0.86% (inactive).
Consider `COc1ccc(C2=CN(Cc3ccccc3)C(c3ccc(OC)cc3)CC2=O)cc1` (stereo unspecified), for which the inhibition is -1.09% (inactive).
With `O=c1[nH]c(-c2ccccc2)cn1C1CCN(Cc2ccc(-c3nc4ccc(F)cc4nc3-c3ccccc3)cc2)CC1`, the inhibition is -0.54% (inactive).
Consider `CCc1ccc2oc(-c3ccc(N)cc3)nc2c1`, for which the inhibition was 5.85% (active).
The result for `C#CCN1CC(C)/C(=N/O)CC1C` (stereo unspecified) reads 0.13% (inactive); that for `COC(=O)c1ccc(CNC(=O)c2ccc3oc(C(C)C)nc3c2)cc1`, 4.25% (active); that for `COC(=O)C[C@H]1CC[C@H]2[C@H](COc3ccc(NC(=O)C4CC4)cc3C(=O)N2C)O1`, 1.68% (inactive).
In the case of `CCOC(=O)/C=C/c1ccccc1O`, the inhibition was 0.4% (inactive).
In the case of `COc1ccc(CCOC2OC(CO)C(OC(=O)/C=C/c3ccc(O)c(OC)c3)C(O[C@H]3O[C@@H](C)[C@H](O)[C@@H](O)[C@H]3O)C2O)cc1O` (stereo partly specified), the inhibition is 4.55% (active).
The result for `Clc1ccc(-c2cc(C3CCNCC3)[nH]n2)c(Cl)c1` reads -0.17% (inactive); that for `COC(=O)[C@@]12CCCCC3=C1N(CCC3)C(=O)[C@H]2CC(=O)NCc1cccc2ccccc12`, -0.9% (inactive).
With `Nc1[nH]c(/C=C2/CCCCC2n2[nH]c(=O)n(-c3ccccc3)c2=O)c(Cc2ccccc2)[n+]1Cc1ccccc1` (stereo unspecified), the inhibition is -0.55% (inactive).
On to `C=CCN1C(=O)[C@@H](CC(=O)N2CCN(C(=O)c3ccco3)CC2)[C@]2(C(=O)OC)CCCCC=C12`, for which the inhibition is 0.15% (inactive).
For `O=C(NCCc1c[nH]c2ccccc12)OCc1cn(-c2c(F)cccc2F)nn1`, the inhibition is -0.6% (inactive).
On to `COc1cc(OC)c(C(=O)NNC(=O)c2ccc(NS(=O)(=O)c3cccs3)cc2)cc1OC`, for which the inhibition was 4.51% (active).
The result for `O=C(NCCc1ccc(F)cc1)c1n[nH]c2ccccc12` reads 1.23% (inactive).
In the case of `Cc1ccc(Cn2cc(CN3[C@@H](CC(C)C)COc4ccc(Cl)cc4S3(=O)=O)nn2)cc1`, the inhibition was 0.88% (inactive).
For the compound `CCC(C)(C)C1CCC(=NNC(=O)c2ccc(Br)o2)CC1` (stereo unspecified), the inhibition was 1.82% (inactive).
As for `C=C(C)C1CC23C(=O)C4(C(=O)c5ccccc5)C[C@@]5(C)CCC(CC2C1(C)C)(C4=O)C35OC` (stereo partly specified), the inhibition was -0.55% (inactive).
With `CC(C)(C)c1ccc(S(=O)(=O)NCC2CCN(C(=O)C(=O)c3cc4ccccc4o3)CC2)cc1`, the inhibition is -1.6% (inactive).
Consider `O=C(Nc1ccc(N2CCOCC2)c(Cl)c1)c1ccc(S(=O)(=O)N2CCOCC2)cc1`, for which the inhibition is -0.43% (inactive).
`O=C(CCCCCN1C(=O)C2C3C=CC(C3)C2C1=O)Nc1ccccc1` (stereo unspecified): the inhibition is 1.39% (inactive).
In the case of `O=C(Nc1ncccc1O)c1ccc(S(=O)(=O)N2CCCCCC2)cc1`, the inhibition was 6.81% (active).
For the compound `COCCCNC(=O)CN1C(=O)CSc2ccc(S(=O)(=O)N3CCOCC3)cc21`, the inhibition was 0.4% (inactive).
The result for `COc1ccc([N+](=O)[O-])cc1C1NN=C(c2cccc3ccccc23)S1` (stereo unspecified) reads 0.7% (inactive); that for `C=CCN(CC=C)C(=O)CN1C(=O)c2ccccc2C1=O`, -0.48% (inactive).
As for `COc1ccc(Nc2nc(N)nc(CSC(=S)N3CCC(C)CC3)n2)cc1`, the inhibition is 0.59% (inactive).
Regarding `CC(C)(C)c1ccc(CSc2nnc(-c3cccs3)o2)cc1`, the inhibition is -0.57% (inactive).
The result for `O=C(NCc1ccco1)c1nn2cccnc2c1Cl` reads 0.65% (inactive).
Take `O=C(COC(=O)/C=C/c1ccc2c(c1)OCO2)NC1CCS(=O)(=O)C1` (stereo unspecified): the inhibition is 0.14% (inactive).
For `C#CCN([C@H](C(=O)OC)C(C)CC)S(=O)(=O)c1ccccc1Br` (stereo partly specified), the inhibition is -0.34% (inactive).
`COc1ccc(-n2c(SCC(=O)Nc3ccccc3-c3ccccc3)nnc2-c2cccnc2)cc1`: the inhibition was -1.84% (inactive).
Turning to `Cc1nn(Cc2ccc(Cl)c(Cl)c2)c(C)c1NC(=O)c1cc(C2CC2)on1`, the inhibition is -1.2% (inactive).
With `COc1ccc(OCc2cc(C(=O)NCC3(C)COC3)no2)c(Cl)c1`, the inhibition is -0.13% (inactive).
As for `Cc1ccc(C(=O)C2CCN(CC(=O)NCCC(C)C)CC2)cc1`, the inhibition was -0.3% (inactive).
With `CCC(=O)Nc1ccc(-c2ccc(N3CCCCC3)nn2)cc1`, the inhibition was 4.53% (active).
As for `COC(=O)Nc1nc2ccc(Sc3ccccc3)cc2[nH]1`, the inhibition is 0.19% (inactive).
As for `COc1ccnc(NC(=S)N2CCN(c3ncc(C(F)(F)F)cc3Cl)CC2)c1`, the inhibition is -0.4% (inactive).
In the case of `COc1cccc(NC(=O)CCc2nnc3ccc(N4CCC(C)CC4)nn23)c1`, the inhibition was -0.5% (inactive).
The result for `C=CCN(C)CC#Cc1ccccc1` reads 1.58% (inactive); that for `Cc1[nH]nc2c1C(c1ccc(Br)cc1)NC2=O` (stereo unspecified), -0.04% (inactive).
With `Cc1cccc(NC(=S)N2CCC(C(=O)c3ccc(F)cc3)CC2)c1`, the inhibition was 0.4% (inactive).
For `O=C(NCc1ccco1)C1CCCN(S(=O)(=O)c2ccc(Cl)s2)C1` (stereo unspecified), the inhibition is -1.13% (inactive).
Take `N=c1c2c3c(sc2nc2n1CCCCC2)CCCC3`: the inhibition was 0.02% (inactive).
Regarding `CCCCNC(=O)C[C@@H]1C(=O)N(CCc2ccc(Cl)cc2)C2=CCCC[C@]21C(=O)OCC`, the inhibition was -1.99% (inactive).
Consider `CC(C)CSc1nnc(-c2cccnc2)n1Cc1ccccc1`, for which the inhibition is -1.22% (inactive).
With `Cc1ccc(NNC(=O)C2CCC2)cc1C`, the inhibition is 0.22% (inactive).
As to `Cc1ccc(-n2c(SCC(=O)Nc3ccc(S(=O)(=O)Nc4nccs4)cc3)nnc2-c2ccccn2)cc1`, the inhibition was 0.28% (inactive).
With `N/C(=N\OC(=O)Cc1ccc([N+](=O)[O-])cc1)c1ccccn1`, the inhibition is 0.83% (inactive).
With `COc1ccc(C#CCNCc2ccc(OC)cc2OC)cc1`, the inhibition is -1.39% (inactive).
With `CCOC(=O)c1c(NC(=S)Nc2ccccc2)sc2c1CCN(C)C2` the figure was 0.23% (inactive).
The result for `O=C(OC12CCCN(C1)/C(=C/c1cccnc1)C2)C1CCCC1` (stereo unspecified) reads -1.73% (inactive); that for `COc1cc(Cl)ccc1OCc1cc(C(=O)N2CC[C@@H]3CCCC[C@H]3C2)no1`, 3.53% (inactive); that for `COC(=O)Nc1nc2ccc(C(=O)C3CC3)cc2[nH]1`, 7.48% (active).
In the case of `Nn1c(SCC(=O)Nc2cccc3ccccc23)nnc1-c1cc(-c2ccc(F)cc2)n[nH]1`, the inhibition was -0.54% (inactive).
`CC(=O)c1ccc(NC(=O)c2sc3nc4n(c(=O)c3c2C)CCCCC4)cc1`: the inhibition was 4% (active).
With `CC(C)CC(=O)N/C(N)=N/c1nc2ccccc2s1` the figure was 4.37% (active); with `Brc1ccc2nc(-c3ccccc3)c(Cc3ccccc3)n2c1`, 0.67% (inactive); with `COc1ccc(NC2=CC(=S)NC(C)(C)C2)cc1`, -0.32% (inactive).
As for `CC[C@]12c3[nH]c4cc(CCC(=O)N(C)C)ccc4c3CCN1C(=O)[C@@H](CC(=O)NCCCN(C)C)C[C@@H]2C(=O)N1CCN(C(=O)c2ccco2)CC1`, the inhibition was 3.91% (active).
As to `CCOC(=O)[C@]12CCCC3=C1N(CCC3)C(=O)[C@@H](CC(=O)N1CCSCC1)C2`, the inhibition is 0.52% (inactive).
Take `COCc1cc(N2CCN(C(=O)OC(C)(C)C)C[C@@H]2C)ccc1N1CCN(Cc2ccccc2)[C@H](C)C1`: the inhibition was -0.7% (inactive).
The result for `CC(C)c1ccc(Nc2nnc(SCC(=O)c3nnc(-c4ccccc4)o3)s2)cc1` reads 5.21% (active); that for `CC(=O)O[C@@]1(C(C)=O)CCC2[C@H]3C=C(C)C4=CC(=O)CC[C@@]4(C)C3CC[C@]21C` (stereo partly specified), -0.75% (inactive); that for `O=C(CCc1ccccc1)Nc1ccc(NC(=O)C2CCCCC2)nc1`, -0.14% (inactive).
Turning to `CCOC(=O)[C@]12CCCC3=C1N(CCC3)C(=O)[C@@H](CC(=O)NCC13CC4CC(CC(C4)C1)C3)C2`, the inhibition is -1.84% (inactive).
For `CC(C)(CNC(=O)c1ccc(Cl)c(S(=O)(=O)N2CCc3ccccc3C2)c1)N1CCOCC1`, the inhibition is -2.85% (inactive).
As to `COC(=O)[C@]12C[C@H](CC(=O)NCC34CC5CC(CC(C5)C3)C4)C(=O)N(Cc3ccc(Cl)cc3Cl)C1=C[C@H](COCc1ccccc1)O[C@@H]2C`, the inhibition was -0.93% (inactive).
On to `Cc1nn(-c2ccc([N+](=O)[O-])cc2)c(N)c1-c1ccccc1`, for which the inhibition was 4.84% (active).
For the compound `O=C(N/N=C/c1ccsc1)c1cc(O)cc(O)c1`, the inhibition is -0.09% (inactive).
In the case of `COCCNC(=S)N(C)[C@H]1C[C@H]2c3[nH]c4ccccc4c3CCN2C[C@H]1[C@H](C)O`, the inhibition is 1.22% (inactive).
With `CCSc1nnc(NC(=O)c2ccc(C)cc2)s1` the figure was 5.52% (active).

These data come from PubChem BioAssay AID652010 (The Scripps Research Institute Molecular Screening Center, 2013).
